# Assays:
# Type in all cases: functional
# Plasmodium falciparum [1] = test: GSK_TCMDC: Inhibition of Plasmodium falciparum 3D7 in whole red blood cells, using parasite LDH activity as an index of growth. Test compounds present at 2uM
# Plasmodium falciparum [2] = test: GSK_TCMDC: Inhibition of Plasmodium falciparum Dd2 in whole red blood cells, using parasite LDH activity as an index of growth. Test compounds present at 2uM
# HepG2 = test: GSK_TCMDC: Percent inhibition of human HepG2 cell line. Test compounds present at 10uM.
SMILES,Inhibition (Plasmodium falciparum [1]) [%],Inhibition (Plasmodium falciparum [2]) [%],Inhibition (HepG2) [%]
CC(=O)Nc1ccc(C(=O)Nc2cccc(-c3csc(-c4nc5ccccc5[nH]4)c3)c2)cn1,100,97,6
CCCCCCNC(=O)C1Cc2c([nH]c3ccc(Br)cc23)C2(CCN(Cc3ccccc3)CC2)N1 (stereo not given),100,75,100
CCN1C(c2ccc(Cl)cc2)C(CNCc2ccccc2O)CC1(C)CO (stereo not given),99,99,47
Oc1c(C(Nc2nc3ccccc3s2)c2ccccc2)ccc2cccnc12 (stereo not given),95,83,45
O=C(/C=C/c1c(Cl)cccc1Cl)NC1CCC(CN2CCC(c3c[nH]c4ccncc34)CC2)CC1 (stereo not given),99,100,78
Cc1cccc2c3c([nH]c12)C1(CCN(CCc2ccccc2)CC1)NC(C(=O)NCc1ccccc1)C3 (stereo not given),86,52,10
C=CCOc1ccc(-c2c(C)[nH]c(C)c(Br)c2=O)cc1,98,96,5
O=C(Nc1ccc(Cl)c(C(F)(F)F)c1)NC1CCN(CCCCCNC(=O)C2CC2c2ccc(Cl)c(Cl)c2)CC1 (stereo not given),100,41,79
CCCN(CCC)C(=O)c1cc(C(=O)N[C@@H](Cc2ccccc2)[C@H](O)CNC(C)(C)c2cccc(OC)c2)cc(N2CCCCS2(=O)=O)c1,99,74,16
O=C(Nc1ccc(OC2CCN(Cc3ccccc3)C2)c(Cl)c1)c1ccco1.O=C(O)C(F)(F)F (stereo not given),95,94,13
COc1ccc2cc(C(=O)NC3CCC(CCN4CCc5cc(C#N)ccc5C4)CC3)[nH]c2c1.Cl (stereo not given),88,0,9
O=C(Nc1ccc(-c2cccc(-c3nc4cc(F)ccc4[nH]3)c2)cc1)Nc1ccc(Cl)c(Cl)c1,99,24,68
COc1ccc(CCCc2nc(N)nc(N)c2-c2ccc(Cl)cc2)cc1,94,0,65
Cc1cccc(-c2nc3cc(NC(=O)c4ccc([N+](=O)[O-])o4)ccc3o2)c1,94,73,8
CC(=O)c1cccc(Nc2nc3ccc(OCc4cc(Cl)cc(Cl)c4)c(C#N)c3[nH]2)c1,86,45,29
Oc1c(CN2CCCC(C(F)(F)F)C2)cc(Cl)c2ccccc12 (stereo not given),94,53,23
CCCCCCCNc1cc(C)nc2ccc(OC)cc12.Cl,100,100,30
COc1cccc2c(NN=Cc3ccccc3Cl)cc(C)nc12,100,100,22
O=C(C=Cc1ccc(Cl)c(Cl)c1)NCCCCCN1CCCC(CCCNC(=O)c2sc3ccccc3c2Cl)C1 (stereo not given),88,32,82
CC(C)(C(=O)Nc1ccc(C2CCC(NCC3CC3)CC2)c(Cl)c1)c1cccc(OC(F)F)c1 (stereo not given),99,23,34
CCC[C@@H]([C@@H](CC1CCCCC1)C(=O)N[C@H](C(=O)Nc1nccs1)C(C)(C)SCCNC(=O)OCC)N(O)C=O,99,98,45
N#Cc1ccc(CN2CCC(NC(=O)c3ccc(-c4nnc(-c5cccc6ccccc56)o4)cc3)CC2)cc1,98,14,37
CN(C(=O)Cc1ccc(Cl)c(Cl)c1)C1CCN(CCCCCNC(=O)/C=C/c2ccc(Cl)c(Cl)c2)CC1,84,13,87
CC=CC1CCNC(C(O)c2ccnc3ccc(OC)cc23)C1 (stereo not given),91,1,0
CCOC(=O)c1cnc2cc(N3CCCC3)c(Cl)cc2c1OCC,97,97,0
O=C(Nc1c(F)cccc1F)c1cccc(-c2nn3ccccc3c2-c2ccnc(Nc3cccc(-c4cnco4)c3)n2)c1,95,94,96
COc1ccc2nccc([C@@H](O)CN3CCC(NC(=O)Cc4ccc(Br)c5ccccc45)CC3)c2c1,98,40,10
COc1ccccc1CCNc1nc(C)cc(N[C@@H](CC(C)C)C(=O)Nc2ccccc2)n1.O=C(O)C(F)(F)F,100,76,16
Cc1cccc(-c2nn(-c3ccccc3)c3[nH]c(=O)c(CN4CCSCC4)cc23)c1,98,98,0
CC1(C(=O)Nc2ccc([N+](=O)[O-])cc2O)CC2c3ccccc3C1c1ccccc12 (stereo not given),98,16,37
